Measured values from the supplement of paper PMC7156485.

These molecules were tested on TDF (assay: H1.0 immunofluorescence intensity relative to DMSO (% of DMSO); higher = stronger H1.0 induction, active = 120 or more). Settings: concentration: 10 µM; 24 h.
Procedure, shortened: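 After 24 h at 37 °C with compounds at 10 µM, in triplicate, HCC1569 and TDF cells were fixed with 3.7% formaldehyde. Immunostaining used a rabbit anti-H1.0 antibody and an AlexaFluor 647 secondary, with DAPI, and six fields per well were imaged at ×10. H1.0 nuclear intensity or cell number is presented as percent of the plate control, from the median of replicates, with HCC1569 values smoothed for positional effects.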
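Further: TDF is a line of transformed human dermal fibroblasts of mesenchymal origin.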

Compound | H1.0 immunofluorescence intensity
CCCCC1=NC2(CCCC2)C(=O)N1Cc1ccc(-c2ccccc2-c2nn[nH]n2)cc1 | 101 (inactive)
Nc1nc(=O)c2ncn(COCCO)c2[nH]1 [Acyclovir] | 90.2 (inactive)
O=C(O)c1cc([N+](=O)[O-])ccc1NCCCc1ccccc1 [5-Nitro-2-(3-phenylpropylamino)benzoic acid] | 91 (inactive)
CN1C2CCC1CC(NC(=O)c1nn(C)c3ccccc13)C2.O=C(O)C=CC(=O)O (stereo not given) [LY-278,584 maleate] | 99.1 (inactive)
COc1ccc(-c2coc3cc(O)cc(O)c3c2=O)cc1 [Biochanin A] | 93.9 (inactive)
CNC1(C)C2CCC(C2)C1(C)C (stereo not given) [Mecamylamine] | 83.3 (inactive)
C=C1C(=CC=C2CCCC3(C)C2CCC3C(C)CCCC(C)C)CC(O)CC1O (stereo not given) [Alfacalcidol] | 96.5 (inactive)
CN(C)CCCN1c2ccccc2CCc2ccccc21.Cl [Imipramine.HCl] | 95.2 (inactive)
Cc1cc(Nc2ncc3cc(-c4c(Cl)cccc4Cl)c(=O)n(C)c3n2)ccc1F | 201 (active)
O=C1N(c2ccccc2)c2ccccc2C1(Cc1ccncc1)Cc1ccncc1 [Linopirdine] | 93.9 (inactive)
Cl.Cl.Cl.Cl.NCCCNCCCCNCCCN [Spermine tetrahydrochloride] | 92.3 (inactive)
CCCCCC=CC=C1C(=O)C=CC1CC=CCCCC(=O)O (stereo not given) [15d-Prostaglandin J2] | 97.5 (inactive)
S=C([S-])OC1CC2CC1C1CCCC21.[K+] (stereo not given) | 90.2 (inactive)
COc1cccc2c1C(=O)c1c(O)c3c(c(O)c1C2=O)CC(O)(C(=O)CO)CC3OC1CC(N)C(O)C(C)O1.Cl (stereo not given) [Doxorubicin.HCl] | 132 (active)
CN(C(Cc1ccc(OS(=O)(=O)c2cccc3cnccc23)cc1)C(=O)N1CCN(c2ccccc2)CC1)S(=O)(=O)c1cccc2cnccc12 (stereo not given) | 113 (inactive)
CCc1cc(Cl)c(OC)c(C(=O)NCC2CCCN2CC)c1O.Cl (stereo not drawn) [S-(-)-Eticlopride hydrochloride] | 103 (inactive)
CCCCCC(O)C=CC1C2CC(CO2)C1CC=CCCCC(=O)O (stereo not given) | 93.7 (inactive)
CCCCCCCCCCCCCCCC(=O)OCC=C(C)C=CC=C(C)C=CC1=C(C)CCCC1(C)C [Retinyl palmitate] | 93.8 (inactive)
CC(CS)C(=O)N1CCCC1C(=O)O (stereo not given) [Captopril] | 97.6 (inactive)
CC1CCC(C(C)(C)O)CC2=C1CCC2C (single isomer, unassigned; (-)) [(-)-Guaiol] | 102 (inactive)

Compound | H1.0 immunofluorescence intensity
O=C1Nc2cc(Br)ccc2C1=C1N=c2ccccc2=C1NO [GSK-3 Inhibitor IX] | 112 (inactive)
CC(C)C(NC(=O)OCc1ccccc1)C(=O)NC(C=O)Cc1ccccc1 (stereo not given) | 103 (inactive)
O=C(O)CCCc1c[nH]c2ccccc12 [Indole-3-butyric acid] | 98.4 (inactive)
COC(=O)c1ccc(O)c2[nH]c3c(C=O)c(O)cc(=O)c-3nc12 [Lomofungin] | 94.3 (inactive)
CCS(=O)(=O)CCn1c([N+](=O)[O-])cnc1C [Tinidazole] | 102 (inactive)
NC(=O)c1cccc(N)c1 [3-aminobenzamide] | 90.5 (inactive)
CNC1C(O)C(NC)C2OC3(O)C(=O)CC(C)OC3OC2C1O.Cl.Cl (stereo not given) [Spectinomycin.2HCl] | 94.4 (inactive)
CN(C)CCOC(c1ccccc1)c1ccccc1.Cl [Diphenhydramine hydrochloride] | 88.7 (inactive)
C(=Cc1ccccc1)CN1CCN(C(c2ccccc2)c2ccccc2)CC1 [Cinnarizine] | 106 (inactive)
CC(C=CC1=C(C)CCCC1(C)C)=CC=CC(C)=CC(=O)O [Retinoic acid] | 95.8 (inactive)
COc1ccc(-c2cc(=O)c3ccc(O)cc3o2)cc1 [Pratol] | 94 (inactive)
CC(=O)O.O=C(O)c1ccc2c3c1cccc3c(=O)n1c3ccccc3nc21 | 91.3 (inactive)
CC1COc2c(N3CCN(C)CC3)c(F)cc3c(=O)c(C(=O)O)cn1c23 (stereo not given) [Ofloxacin] | 95 (inactive)
CC=CC(=O)N(CC)c1ccccc1C [Crotamiton] | 101 (inactive)
O=C1Cc2c([nH]c3ccc(Br)cc23)-c2ccccc2N1 [Kenpaulone] | 89.8 (inactive)
O=P(O)(O)C(O)(Cc1cccnc1)P(=O)(O)O [Risedronic acid] | 100 (inactive)
COC(=O)C(Cc1ccc(OCCn2c(=O)sc3cc(C(=O)c4ccccc4)ccc32)cc1)C(=O)OC | 93.3 (inactive)
COC(=O)C(N)Cc1ccc(Cl)cc1.Cl (racemic) [DL-p-Chlorophenylalanine methyl ester hydrochloride] | 107 (inactive)
COC(=O)[C@H](Cc1ccc([N+](=O)[O-])cc1)NC(=O)c1cccc2ccccc12 [methyl (2S)-2-(1-naphthoylamino)-3-(4-nitrophenyl)propanoate] | 100 (inactive)
O=c1[nH]c(=O)n(C2CC(O)C(CO)O2)cc1I (stereo not given) [Idoxuridine] | 92.2 (inactive)
